Reference: PubChem BioAssay AID651710 (Broad Institute, 2012)
Hit rate of the full screen: of about 360,000 compounds, about 1,600 (0.44%) were called active.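 How the source made its calls: active means every replicate showing at least 50% inhibition; inconclusive means mean inhibition at least 50% but not in every replicate; inactive means the rest.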 Many of the other results were omitted from the sample, so actives are more common in it than they were.

Target: DNA repair protein RAD52 homolog (Homo sapiens) (UniProt P43351)
Sequence (P43351 whole entry, looked up): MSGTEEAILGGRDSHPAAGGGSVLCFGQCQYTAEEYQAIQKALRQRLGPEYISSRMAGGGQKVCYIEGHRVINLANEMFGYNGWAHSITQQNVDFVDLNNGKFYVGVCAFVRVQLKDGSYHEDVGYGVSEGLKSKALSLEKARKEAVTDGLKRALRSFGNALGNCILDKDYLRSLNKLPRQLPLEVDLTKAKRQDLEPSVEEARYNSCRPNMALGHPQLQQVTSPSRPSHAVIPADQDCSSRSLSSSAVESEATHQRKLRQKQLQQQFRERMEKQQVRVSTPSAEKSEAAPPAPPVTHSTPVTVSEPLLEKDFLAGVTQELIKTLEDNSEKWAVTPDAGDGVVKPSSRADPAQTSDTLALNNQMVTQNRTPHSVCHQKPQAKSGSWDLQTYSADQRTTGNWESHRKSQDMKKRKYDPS
Assay: blockers of RAD52 strand annealing activity – biochemical, FRET, single point, set 2, primary screen (AID 651710)
Details: recombinant RAD52 DNA annealing, FRET fluorescence; at 18.7 µM; stronger effect = higher value

| Structure (SMILES) | inhibition |
| --- | --- |
| O=C(Nc1ccc(S(=O)(=O)Nc2nccs2)cc1)c1cc(-c2ccncc2)nc2ccccc12 | -42.2% (inactive) |
| Cc1cccc(NC(=S)NC23CN4CN(CN(C4)C2)C3)c1 | 82.8% (active) |
| CN(Cc1ccccc1F)c1cc2c(c3c1ccn3C)C1CCC2O1 (centres undefined) | 61% (active) |
| COCC(=O)N1CC(=O)N2[C@H](CO)[C@@H](c3ccc(-c4ccncc4)cc3)[C@H]2C1 | -7.77% (inactive) |
| CC(C)NC(=O)N(C)C[C@H]1OCCCC[C@H](C)Oc2ccc(NC(=O)CCC(F)(F)F)cc2C(=O)N([C@@H](C)CO)C[C@@H]1C | -0.514% (inactive) |
| CCN(CC)CCN(C(=O)c1ccc(N2C(=O)CCC2=O)cc1)c1nc2cc3c(cc2s1)OCO3 | 40.8% (inactive) |
| COc1cccc(CN2[C@H](CO)[C@@H]3c4ccccc4N(C(=O)c4ccncc4)C[C@@H]32)c1 | -8.72% (inactive) |
| Cc1ccc(COc2ccc(C(=O)NN)cc2)cc1 | -18.7% (inactive) |
| C[C@@H](NC(=O)C[C@H]1C[C@@H]2c3cc(NC(=O)c4ccc5c(c4)OCO5)ccc3O[C@@H]2[C@@H](CO)O1)c1ccccc1 | 8.57% (inactive) |
| COCCNc1nc(NCc2ccc(NC(C)=O)cc2)c2sccc2n1 | -6.25% (inactive) |
| COc1ccc2c3c([nH]c2c1)[C@H](CO)N(C(=O)c1ccccc1)CC31CCN(S(=O)(=O)c2cccs2)CC1 | 2.57% (inactive) |
| COCC(=O)N(C)C[C@H]1Oc2cc(C#C[C@@H](C)O)ccc2S(=O)(=O)N([C@@H](C)CO)C[C@@H]1C | -1.74% (inactive) |
| C[C@@H]1CN([C@H](C)CO)C(=O)c2cccc(NC(=O)C3CCOCC3)c2O[C@H]1CN(C)S(=O)(=O)c1ccc(Cl)cc1 | -3.65% (inactive) |
| O=C1O[C@@H](c2ccccc2)[C@@H](c2ccccc2)N2[C@@H](c3ccccc3OCCO)[C@]3(C(=O)Nc4ccc(C#CC5(O)CCCCCC5)cc43)[C@@H](C(=O)N3CCCCCCC3)[C@H]12 | 6.97% (inactive) |
| S=C(NCCCc1cnc[nH]1)NCCCN(Cc1ccc(Cl)c(Cl)c1)c1ccc(Br)cn1 | -1.73% (inactive) |
| COc1ccccc1C#Cc1ccc([C@@H]2[C@H](CO)N3CCCCN(C(=O)C4CC4)C[C@@H]23)cc1 | 38.4% (inactive) |
| N#Cc1ccc(-c2ccc([C@@H]3[C@H]4CNC[C@@H]3N4Cc3cc(F)ccc3F)cc2)cc1 | 69% (active) |
| O=C(Nc1ccccc1F)N[C@@H]1CC[C@H](CC(=O)N2CCCCC2)O[C@H]1CO | -11.7% (inactive) |
| C[C@@H]1CCCCO[C@H](CN(C)C(=O)CCCN(C)C)[C@H](C)CN([C@@H](C)CO)C(=O)c2cc(NS(=O)(=O)c3ccc(Cl)cc3)ccc2O1 | 52.5% (active) |
| CC(C)NC(=O)N(C)C[C@H]1Oc2ccc(N(C)C)cc2C(=O)N([C@@H](C)CO)C[C@H]1C | -18.9% (inactive) |
| COc1ccc(CN(C)C[C@H]2OCCCC[C@H](C)Oc3ccc(NC(=O)c4ccccc4)cc3C(=O)N([C@@H](C)CO)C[C@@H]2C)cc1 | 28.1% (inactive) |
| COc1ccc(C(=O)COC(=O)c2ccc([N+](=O)[O-])s2)cc1OC | -8.04% (inactive) |

| Structure (SMILES) | inhibition |
| --- | --- |
| C[C@@H]1CCCCO[C@H](CN(C)C(=O)CCCN(C)C)[C@H](C)CN([C@@H](C)CO)C(=O)c2cc(NS(=O)(=O)c3ccccc3)ccc2O1 | 13.8% (inactive) |
| O=C(C1CCCCC1)N1CC(=O)N2[C@H](CO)[C@@H](c3ccc(-c4ccccc4F)cc3)[C@@H]2C1 | -8.61% (inactive) |
| OC[C@@H]1[C@H](c2ccc(C#Cc3ccccc3)cc2)[C@@H]2CN(Cc3cncnc3)CCCCN12 | -7.81% (inactive) |
| CN(C)C(CNC(=O)c1ccc(OCc2cn3ccccc3n2)cc1)c1ccco1 (centres undefined) | -13.9% (inactive) |
| CN(C)CC(=O)Nc1ccc2c(c1)[C@@H]1C[C@H](CC(=O)NCc3ccc(-c4ccccc4)cc3)O[C@@H](CO)[C@@H]1O2 | 43.1% (inactive) |
| COc1ccc(NC(=O)Nc2ccc3c(c2)OC[C@@H](C)NC[C@@H](C)[C@H](OC)CN(C)C3=O)cc1 | -1.22% (inactive) |
| Cc1c(CCOC(=O)CC23CC4CC(CC(C)(C4)C2)C3)sc[n+]1Cc1ccc([N+](=O)[O-])cc1 | 57.8% (active) |
| C[C@@H]1CN([C@H](C)CO)C(=O)Cc2cc(N(C)C)ccc2O[C@H]1CN(C)S(C)(=O)=O | -4.07% (inactive) |
| COc1ccccc1C#Cc1ccc([C@@H]2[C@H](CO)N3CCCCN(C(=O)C4CCCC4)C[C@@H]23)cc1 | 71% (active) |
| CN1c2ccc(-c3ccc(C#N)cc3)cc2[C@@H]2[C@@H](CCN2S(=O)(=O)c2cccc(F)c2)[C@@H]1CO | 8.85% (inactive) |
| COc1ccc(-c2cn(CC[C@H]3CC[C@@H](NC(=O)CCN4CCCCC4)[C@H](CO)O3)nn2)cc1 | -7.25% (inactive) |
| Oc1ccc(N=Cc2sc3ccccc3c2Cl)cc1 | 55.8% (active) |
| CN(C)C(=O)C[C@@H]1C[C@H]2c3cc(NC(=O)Nc4ccccc4F)ccc3O[C@H]2[C@@H](CO)O1 | -10% (inactive) |
| OC[C@H]1[C@H](c2ccc(-c3cccnc3)cc2)[C@H]2CN(Cc3ccccn3)CCCCN21 | -13.2% (inactive) |
| CN1C(=O)CN2CCc3ccccc3C2c2cc(Cl)ccc21 (centres undefined) | -6.27% (inactive) |
| C/C=C/c1ccc(C2[C@H]3CNC[C@@H]2N3Cc2cccc(OC)c2)cc1 (some centres undefined) | -8.08% (inactive) |
| CO[C@H]1CN(C)C(=O)c2cc(NC(=O)NC(C)C)ccc2OC[C@H](C)N(C(=O)CN(C)C)C[C@H]1C | -12.8% (inactive) |
| O=C1CCC(C(=O)OCC(=O)Nc2ccc(OC(F)F)cc2)=NN1 | 54.8% (active) |
| CO[C@H]1CN(C)C(=O)c2ccc(NC(=O)c3cccc(F)c3)cc2OC[C@@H](C)N(C(C)=O)C[C@@H]1C | 3.49% (inactive) |
| COc1ccc(-c2ccc([C@@H]3[C@@H](CO)N4CCCCN(C(=O)NC(C)C)C[C@H]34)cc2)cc1 | 0.301% (inactive) |
| Cc1nc2ccccc2c2oc(C(=O)NCCCN3CCC(C)CC3)cc12 | 24.5% (inactive) |
| CCc1c(C)nc2c(-c3ccccc3)c(C)nn2c1Nc1ccc(NC(C)=O)cc1 | -12.3% (inactive) |
